Results taken from PubChem BioAssay (Tox21).
A number with no mark means an inactive call. Records with an inconclusive call do not appear. Entries that show only a call come without a potency. Active and inactive are the calls of the source. Unless noted, calls come from the whole dose curve.

Experiments:
[1] = Nuclear factor erythroid 2-related factor 2/antioxidant responsive element (Nrf2/ARE) small molecule agonists: qHTS cell viability counter screen in human keratinocytes (AID 1919968; active = well fitted curve in the direction sought with a large enough effect in the repeat runs; an effect the other way counts as inactive or inconclusive; note: nearly all actives have a fitted effect of over 55% in size; note: potency is the fitted concentration of half-maximal effect)
Outline: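 Seed 1,500 KeratinoSens cells per well, then incubate 5 h at 37 C/5% CO2. Add compounds in DMSO and incubate 23 h. Add CellTiter-Fluor, wait 1 h and read fluorescence.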

[2] = Nuclear factor erythroid 2-related factor 2/antioxidant responsive element (Nrf2/ARE) small molecule agonists: luciferase reporter gene qHTS assay in human keratinocytes (AID 1919969); note: nearly all actives have a fitted effect of over 35% in size; note: potency is the fitted concentration of half-maximal effect
[3] = target: Gonadotropin-releasing hormone receptor (Homo sapiens) (UniProt P30968); experiment: Human gonadotropin-releasing hormone receptor (GnRHR) small molecule agonists, calcium flux assay in GnRHR-HEK293 cells (AID 1920063); note: nearly all actives have a fitted effect of over 35% in size; note: potency is the fitted concentration of half-maximal effect
Sequence of Gonadotropin-releasing hormone receptor (Homo sapiens) (P30968 whole entry, looked up): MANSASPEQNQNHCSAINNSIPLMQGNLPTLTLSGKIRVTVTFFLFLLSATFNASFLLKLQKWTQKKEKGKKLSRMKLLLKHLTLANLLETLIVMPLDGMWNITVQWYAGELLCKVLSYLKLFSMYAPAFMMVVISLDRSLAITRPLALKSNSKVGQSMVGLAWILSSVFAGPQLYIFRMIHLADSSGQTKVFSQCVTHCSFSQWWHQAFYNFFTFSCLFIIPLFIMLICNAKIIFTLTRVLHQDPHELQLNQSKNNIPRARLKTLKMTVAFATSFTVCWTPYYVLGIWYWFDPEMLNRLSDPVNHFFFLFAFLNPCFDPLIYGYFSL
Outline: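 Cells: HEK293 stably expressing human GnRHR. Steps: overnight (18 h) culture, 1 h calcium dye loading at 37 C, compound addition, kinetic fluorescence read at 480/540 nm. Each compound tested at 15 concentrations in triplicate.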

[4] = target: KiSS-1 receptor (Homo sapiens) (UniProt Q969F8); experiment: Human kisspeptin (KISS1R) small molecule agonists, calcium flux assay in KISS1R-HEK293 cells (AID 1920064; active = well fitted curve in the direction sought with a large enough effect in the repeat runs; an effect the other way counts as inactive or inconclusive; note: potency is the fitted concentration of half-maximal effect)
Sequence of KiSS-1 receptor (Homo sapiens) (Q969F8 whole entry, looked up): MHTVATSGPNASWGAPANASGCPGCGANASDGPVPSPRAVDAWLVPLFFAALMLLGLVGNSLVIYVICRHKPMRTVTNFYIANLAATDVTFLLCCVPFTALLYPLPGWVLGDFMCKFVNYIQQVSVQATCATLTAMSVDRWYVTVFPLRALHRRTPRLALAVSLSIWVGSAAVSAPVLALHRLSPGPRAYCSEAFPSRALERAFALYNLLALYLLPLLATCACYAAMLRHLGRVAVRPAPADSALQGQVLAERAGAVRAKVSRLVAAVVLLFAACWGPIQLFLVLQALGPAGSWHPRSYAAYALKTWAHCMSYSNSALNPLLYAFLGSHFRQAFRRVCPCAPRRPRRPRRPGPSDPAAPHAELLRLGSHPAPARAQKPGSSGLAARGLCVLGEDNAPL
Outline: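 Cells plated and incubated 18 h; dye added, 1 h at 37 C; compounds in DMSO pinned in; signal read at 480/540 nm every second for 3 min. Each compound tested at 15 concentrations in triplicate.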

[5] = G protein-coupled receptor (GPCR) small molecule agonists, calcium flux assay: HEK293 wild type cell line counter screen (AID 1920065); note: potency is the fitted concentration of half-maximal effect
Outline: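 Counter-screen of the Tox21 10K library for non-specific calcium release: dye-loaded cells received compounds in DMSO and were monitored by kinetic fluorescence (480/540 nm, 3 min). Fifteen concentrations, run in triplicate.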

[6] = p53 small molecule agonists, cell-based qHTS assay with human liver microsomes (AID 1963577);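 note: p53 response element beta-lactamase reporter cells with liver microsomes plus NADPH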
Outline: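 p53RE-bla cells; 5 h settle, 37 C/5% CO2; cpd + HLM 0.5 mg/mL + NADPH 0.5 mg/mL (final); 16 h 37 C; LiveBLAzer 2 h RT dark; fluorescence readout.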

[7] = p53 small molecule agonists, cell-based qHTS assay with rat liver microsomes (AID 1963578)
Outline: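 Rat liver microsome activation: microsomes 0.5 mg/mL, NADPH 0.5 mg/mL final; p53RE-bla cells, 16 h 37 C; LiveBLAzer readout, 2 h RT dark.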

[8] = p53 small molecule agonists, cell-based qHTS assay with human liver microsomes: qHTS cell viability counter screen (AID 1963579); note: nearly all actives have a fitted effect of over 45% in size; note: potency is the fitted concentration of half-maximal effect
Outline: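 Luminescent CellTiter-Glo read-out, 30 min at room temperature, gauged cytotoxicity in p53RE-bla cells exposed 16 h at 37 C to DMSO-dissolved compounds with metabolic activation by human liver microsomes and NADPH, each 0.5 mg/mL final.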

[9] = p53 small molecule agonists, cell-based qHTS assay with rat liver microsomes: qHTS cell viability counter screen (AID 1963580); note: nearly all actives have a fitted effect of over 45% in size; note: potency is the fitted concentration of half-maximal effect
Outline: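 p53RE-bla HCT-116 cells (4,000/well) rested 5 h at 37 C, then given Tox21 compounds in DMSO with rat liver microsomes (0.5 mg/mL final) plus NADPH (0.5 mg/mL final) for 16 h at 37 C. Viability read by CellTiter-Glo luminescence after 30 min at room temperature.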

[10] = p53 small molecule agonists, cell-based qHTS assay: qHTS cell viability counter screen (AID 1963581); note: nearly all actives have a fitted effect of over 45% in size; note: potency is the fitted concentration of half-maximal effect
Outline: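 Cells: HCT-116 with p53 response element-driven beta-lactamase. Treatment: 16 h, 37 C, compounds in DMSO. Read: CellTiter-Glo luminescence after 30 min RT.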

[11] = p53 small molecule agonists, cell-based qHTS assay (AID 1963582; active = well fitted activation curve with a large enough effect in the signal ratio in the repeat runs, not every such curve was filed as active; the % refers to the signal ratio)
Outline: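 Quantitative HTS in p53RE-bla cells: after a 5 h settling period, compounds delivered in DMSO were left on cells for 16 h at 37 C, and reporter induction was measured as fluorescence following 2 h substrate loading.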

[12] = target: 5-hydroxytryptamine receptor 2A (Homo sapiens) (UniProt P28223); experiment: 5-hydroxytryptamine receptor 2A (HTR2A) small molecule agonists, cell-based qHTS assay (AID 1963587); note: nearly all actives have a fitted effect of over 30% in size; note: potency is the fitted concentration of half-maximal effect
Sequence of 5-hydroxytryptamine receptor 2A (Homo sapiens) (P28223 whole entry, looked up): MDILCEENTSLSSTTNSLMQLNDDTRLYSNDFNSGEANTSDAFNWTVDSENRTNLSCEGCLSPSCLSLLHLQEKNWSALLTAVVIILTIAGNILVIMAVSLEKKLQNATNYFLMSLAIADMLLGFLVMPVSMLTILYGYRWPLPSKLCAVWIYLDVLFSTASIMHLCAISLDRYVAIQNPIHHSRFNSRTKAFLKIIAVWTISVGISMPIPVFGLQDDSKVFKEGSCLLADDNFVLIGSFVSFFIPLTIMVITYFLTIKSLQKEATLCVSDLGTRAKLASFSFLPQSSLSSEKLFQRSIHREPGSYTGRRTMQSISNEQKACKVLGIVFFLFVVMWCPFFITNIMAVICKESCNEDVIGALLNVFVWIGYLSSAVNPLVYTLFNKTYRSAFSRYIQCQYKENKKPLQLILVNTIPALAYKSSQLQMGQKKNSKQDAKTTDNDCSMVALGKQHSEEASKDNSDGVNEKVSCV
Outline: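 HTR2A-CHO cells, plated 18 h at 37 C/5% CO2, dye-loaded 1 h at 37 C; compounds in DMSO added by pin tool (agonist mode). Intracellular calcium flux read as kinetic fluorescence on FDSS over 2 min at 1 s intervals.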

[13] = target: Muscarinic acetylcholine receptor M1 (Homo sapiens) (UniProt P11229); experiment: Cholinergic receptor muscarinic 1 (CHRM1) small molecule agonists, cell-based qHTS assay (AID 1963589); note: nearly all actives have a fitted effect of over 35% in size; note: potency is the fitted concentration of half-maximal effect
Sequence of Muscarinic acetylcholine receptor M1 (Homo sapiens) (P11229 whole entry, looked up): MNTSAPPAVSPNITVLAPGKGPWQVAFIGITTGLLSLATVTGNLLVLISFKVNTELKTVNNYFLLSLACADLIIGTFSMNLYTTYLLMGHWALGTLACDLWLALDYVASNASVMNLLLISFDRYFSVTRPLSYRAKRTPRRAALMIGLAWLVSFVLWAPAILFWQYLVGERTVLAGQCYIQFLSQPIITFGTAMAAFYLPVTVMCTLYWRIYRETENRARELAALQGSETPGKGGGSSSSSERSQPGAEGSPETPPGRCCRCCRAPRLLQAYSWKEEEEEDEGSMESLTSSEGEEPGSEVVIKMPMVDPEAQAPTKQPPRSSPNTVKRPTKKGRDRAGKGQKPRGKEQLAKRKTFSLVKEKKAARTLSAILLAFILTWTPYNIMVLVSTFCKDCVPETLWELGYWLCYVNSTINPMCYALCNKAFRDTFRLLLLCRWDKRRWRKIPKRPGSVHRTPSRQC
Outline: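 Agonist-mode qHTS in CHO cells stably carrying human muscarinic M1. Intracellular calcium is tracked by fluorescence every second after compound transfer; each compound runs at 15 concentrations in three independent runs.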

[14] = cAMP Responsive Elements (CRE) small molecule antagonists, cell-based qHTS assay (AID 1963591; active = well fitted inhibition curve with a large enough effect in the signal ratio in the repeat runs, not every such curve was filed as active; the % refers to the signal ratio)
Outline: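 Antagonist mode: test compounds are co-incubated with the adenylyl cyclase activator NKH477 (0.25 uM final) on CRE-bla HEK293T cells for 3 h at 37 °C, followed by LiveBLAzer substrate loading.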

[15] = target: D(2) dopamine receptor (Homo sapiens) (UniProt P14416); experiment: Dopamine D2 receptor (DRD2) small molecule agonists, cell-based qHTS assay (AID 1963594); note: nearly all actives have a fitted effect of over 35% in size
Sequence of D(2) dopamine receptor (Homo sapiens) (P14416 whole entry, looked up): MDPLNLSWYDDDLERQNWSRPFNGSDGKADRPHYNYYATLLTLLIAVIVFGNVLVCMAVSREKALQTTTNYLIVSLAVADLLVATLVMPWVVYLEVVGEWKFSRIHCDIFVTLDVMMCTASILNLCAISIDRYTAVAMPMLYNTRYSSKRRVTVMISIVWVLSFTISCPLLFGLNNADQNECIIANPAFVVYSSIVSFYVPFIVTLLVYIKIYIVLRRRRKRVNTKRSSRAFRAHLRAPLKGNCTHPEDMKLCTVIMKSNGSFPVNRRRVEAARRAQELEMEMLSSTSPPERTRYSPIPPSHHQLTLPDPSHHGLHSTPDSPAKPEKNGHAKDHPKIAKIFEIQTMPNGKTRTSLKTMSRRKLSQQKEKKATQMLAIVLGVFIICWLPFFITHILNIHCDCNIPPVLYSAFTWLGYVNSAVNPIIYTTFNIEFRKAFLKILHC
Outline: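 HEK293 cells stably expressing DRD2 were cultured 24 h at 37 C, then given Ro20-1724 (0.1 mM final) and compounds for 10 min at room temperature. NKH477 (200nM) was then added for 30 min. cAMP was read by HTRF.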

[16] = target: D(2) dopamine receptor (Homo sapiens) (UniProt P14416); experiment: Dopamine D2 receptor (DRD2) small molecule antagonists, cell-based qHTS assay (AID 1963595; active = well fitted inhibition curve with a large enough effect in the signal ratio in the repeat runs, with a control signal flat; the % refers to the signal ratio; note: potency is the fitted concentration of half-maximal effect)
Outline: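 In this cell-based antagonist screen, compounds act for 10 min at room temperature before a 30 min challenge with 12 nM quinpirole and 200 nM NKH477. cAMP is quantified by HTRF competition in DRD2-HEK293 cells containing 0.1 mM Ro20-1724.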

[17] = target: 5-hydroxytryptamine receptor 2A (Homo sapiens) (UniProt P28223); experiment: 5-hydroxytryptamine receptor 2A (HTR2A) small molecule antagonists, cell-based qHTS assay (AID 1963586); note: nearly all actives have a fitted effect of over 45% in size; note: potency is the fitted concentration of half-maximal effect
Outline: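 Antagonist-mode intracellular calcium assay: DOI (4 nM) added after 5 min compound pre-incubation at room temperature to dye-loaded HTR2A-CHO cells. Fluorescence followed for 3 min, sampled every second.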

[18] = cAMP Responsive Elements (CRE) small molecule agonists, cell-based qHTS assay (AID 1963590)
Outline: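 Agonist mode qHTS in CRE-bla HEK 293T cells: compounds dosed from DMSO for 3 h at 37 C/5% CO2, followed by LiveBLAzer B/G FRET substrate for 2 h at room temperature.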

[19] = target: Beta-2 adrenergic receptor (Homo sapiens) (UniProt P07550); experiment: Adrenergic beta2 receptor (ADRB2) small molecule antagonists, cell-based qHTS assay (AID 1963592); note: nearly all actives have a fitted effect of over 50% in size; note: potency is the fitted concentration of half-maximal effect
Sequence of Beta-2 adrenergic receptor (Homo sapiens) (P07550 whole entry, looked up): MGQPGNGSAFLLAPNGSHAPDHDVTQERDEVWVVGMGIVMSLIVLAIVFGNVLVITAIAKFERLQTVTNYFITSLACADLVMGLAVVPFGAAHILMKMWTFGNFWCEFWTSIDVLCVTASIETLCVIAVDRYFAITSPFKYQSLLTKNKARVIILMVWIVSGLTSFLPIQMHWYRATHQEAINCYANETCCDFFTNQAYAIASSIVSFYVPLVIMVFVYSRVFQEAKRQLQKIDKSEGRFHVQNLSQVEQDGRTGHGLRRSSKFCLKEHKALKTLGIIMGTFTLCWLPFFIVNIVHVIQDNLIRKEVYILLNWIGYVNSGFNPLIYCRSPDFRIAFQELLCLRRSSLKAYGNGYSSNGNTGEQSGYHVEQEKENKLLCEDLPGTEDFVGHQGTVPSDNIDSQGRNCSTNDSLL
Outline: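 Cells (CHO, stable ADRB2 overexpression) incubated 18-20hr at 37C; compounds added from DMSO; agonist mix (1nM isoproterenol, 100uM IBMX, 25uM Ro-20-1724) added; 0.5hr RT; d2-cAMP and anti-cAMP-cryptate added; 1hr RT; 665/615 nm read.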

[20] = target: Muscarinic acetylcholine receptor M1 (Homo sapiens) (UniProt P11229); experiment: Cholinergic receptor muscarinic 1 (CHRM1) small molecule antagonists, cell-based qHTS assay (AID 1963588); note: nearly all actives have a fitted effect of over 40% in size; note: potency is the fitted concentration of half-maximal effect
Outline: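 CHRM1-CHO calcium-flux assay, antagonist mode. Cells were seeded 18 h, dye-loaded 1 h at 37 C and given compound for 5 min at RT, then acetylcholine was added at 50nM. FDSS fluorescence was read 3 min; 15 concentrations, three runs.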

Structure (SMILES) | Potency [1] | Potency [2] | Potency [3] | Potency [4] | Potency [5] | Potency [6] | Potency [7] | Potency [8] | Potency [9] | Potency [10] | Potency [11] | Potency [12] | Potency [13] | Potency [14] | Potency [15] | Potency [16] | Potency [17] | Potency [18] | Potency [19] | Potency [20]
CC(C(O)c1ccccc1)N(C)C/C=C/c1ccccc1 (centres undefined) | inactive | inactive | inactive | inactive | inactive | inactive | inactive | inactive | inactive | inactive | inactive | inactive | inactive | inactive | inactive | inactive | – | – | – | –
CSC1=N[C@@](C)(c2ccccc2)C(=O)N1Nc1ccccc1 | inactive | inactive | inactive | inactive | inactive | inactive | inactive | inactive | inactive | inactive | – | inactive | inactive | inactive | inactive | inactive | inactive | inactive | inactive | –
C=CCC1=C(C)[C@@H](OC(=O)[C@@H]2[C@@H](C=C(C)C)C2(C)C)CC1=O | inactive | 61.1 µM (active) | inactive | inactive | inactive | inactive | inactive | inactive | inactive | inactive | – | inactive | inactive | – | inactive | – | inactive | – | – | 16.8 µM (active)
CCSC(=O)Cl | inactive | inactive | inactive | inactive | inactive | inactive | inactive | inactive | inactive | inactive | inactive | inactive | inactive | inactive | inactive | inactive | – | inactive | inactive | –
CCCCCCCCP(=O)(O)O | inactive | inactive | inactive | inactive | inactive | inactive | inactive | inactive | inactive | inactive | – | inactive | inactive | – | – | inactive | inactive | inactive | inactive | inactive
Nc1ccccc1-c1ccccc1 | inactive | inactive | inactive | inactive | inactive | inactive | inactive | inactive | inactive | inactive | – | – | inactive | inactive | inactive | – | inactive | inactive | inactive | inactive
C=CC(=O)[O][Sn]([CH2]CCC)([CH2]CCC)[CH2]CCC | 0.969 µM (active) | 1.37 µM (active) | 5.49 µM (active) | 19.5 µM (active) | 38.9 µM (active) | inactive | inactive | 5.13 µM (active) | 8.14 µM (active) | 1.62 µM (active) | – | 12.3 µM (active) | 11 µM (active) | – | – | 2.43 µM (active) | 3.75 µM (active) | – | 0.969 µM (active) | –
COC(=O)C1(O)c2ccccc2-c2ccccc21 | inactive | inactive | inactive | inactive | inactive | inactive | inactive | inactive | inactive | inactive | inactive | inactive | – | inactive | inactive | inactive | – | inactive | inactive | inactive
CC(C)(C)c1ccc(CSc2cnn(C(C)(C)C)c(=O)c2Cl)cc1 | inactive | inactive | inactive | inactive | inactive | inactive | inactive | inactive | inactive | inactive | – | inactive | inactive | – | – | inactive | inactive | – | inactive | inactive
[Cl][Sn]([Cl])([Cl])[Cl] | inactive | inactive | inactive | inactive | inactive | inactive | inactive | inactive | inactive | inactive | inactive | inactive | inactive | inactive | inactive | inactive | – | inactive | – | inactive
N#CC(Br)(Br)C(N)=O | inactive | inactive | inactive | inactive | inactive | inactive | inactive | inactive | inactive | inactive | inactive | inactive | inactive | – | inactive | – | – | inactive | – | 0.0047 µM (active)
CCSC(C)CC1CC(=O)C(/C(CC)=N/OC/C=C/Cl)=C(O)C1 (centres undefined) | inactive | inactive | inactive | inactive | inactive | inactive | inactive | inactive | inactive | inactive | – | inactive | inactive | – | inactive | inactive | inactive | inactive | – | inactive
CC(Oc1ccc(Oc2ncc(C(F)(F)F)cc2Cl)cc1)C(=O)O (centres undefined) | inactive | inactive | inactive | inactive | inactive | inactive | inactive | inactive | inactive | inactive | – | inactive | inactive | – | inactive | inactive | inactive | – | inactive | inactive
COc1ccc(-c2ccccc2)cc1NNC(=O)OC(C)C | inactive | inactive | inactive | inactive | inactive | inactive | inactive | inactive | inactive | inactive | – | inactive | inactive | inactive | – | inactive | inactive | – | inactive | inactive
CCS(=O)(=O)C(C)(C)S(=O)(=O)CC | inactive | inactive | inactive | inactive | inactive | inactive | inactive | inactive | inactive | inactive | – | inactive | inactive | inactive | – | inactive | inactive | inactive | inactive | –
Cc1c([N+](=O)[O-])c(C)c([N+](=O)[O-])c(C(C)(C)C)c1[N+](=O)[O-] | inactive | inactive | inactive | inactive | inactive | inactive | inactive | inactive | inactive | inactive | – | inactive | inactive | – | inactive | inactive | inactive | – | inactive | inactive
